# Sampled rows, rich in hits. Any-hit rate of the full collection: about 3.8%.
# hERG WT inh – blocks the wildtype human KCNH2 potassium channel | U2OS, BacMam KCNH2, thallium flux FluxOr; hits give low values | activity change, % at 1.84 µM | 340,000 tested, 0.37% active | AID 720551;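 active = maximum activity change below -70%; inconclusive = maximum activity change between -70% and -50%; inactive = maximum activity change above -50%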; also: % is scaled to controls: 0 for no effect and ±100 for the full control effect
#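 U2OS cells transduced with wild-type KCNH2 virus are loaded with FluxOr dye for 45 min, and thallium flux is measured in kinetic reads before and after stimulation buffer. Rate constants are normalized to DMSO controls.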
# PLK1 PBD block – PLK1 (human) polo-box domain binding inhibition. P53350. Plk1 PBD binding of FITC phosphopeptide, fluorescence polarization. Potency, µM, without a hit: max response, negative = inhibition, usual class: inhibitors. 360,000 tested, 2.8% active. AID 720504; also: potency is read from the fitted curve at half-maximal effect; series mostly up to about 57 µM; % is scaled to controls: 0 for no effect and ±100 for the full control effect; nearly all actives have a fitted effect of over 65% in size
# KCNH2 3.1 inh – inhibitors of human KCNH2 3.1 potassium channel isoform. 340,000 tested, 0.95% active. U2OS KCNH2 3.1, thallium flux FluxOr; hits give low values. activity change, % (tested at about 1.8 µM). AID 720553;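 active = maximum activity change below -70%; inconclusive = maximum activity change from -70% to -50%; inactive = maximum activity change above -50%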;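 also: thallium influx rate constant from kinetic fluorescence after stimulation buffer; % is scaled to controls: 0 for no effect and ±100 for the full control effect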
#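 Virally transduced U2OS (3.1 isoform, 4 h infection in dark at RT) → overnight 37 C → FluxOr + Red40 in HBSS/HEPES, 45 min → stimulation buffer, 2 min kinetic read → rate constant vs DMSO controls.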
# MBNL1-CUG inh – MBNL1-poly(CUG) RNA binding inhibition; Potency, µM (series often up to 57.5 µM), for the others: at the top dose activity change, negative = inhibition, most hits filed as inhibitors; Q9NR56; TR-FRET MBNL1-His/biotin-(CUG)12 binding, 665/545 ratio; 280,000 tested, 0.036% active; active = well fitted inhibition curve with a large enough effect in the signal ratio, with a control signal flat, not every such curve was filed as active; inconclusive = small, poorly fitted or top-dose-only effect, or effect the other way, or a change in a side signal; inactive = no such curve, though single readings can be large or run the other way; the % refers to the signal ratio; also: potency is read from the fitted curve at half-maximal effect; % is scaled to controls: 0 for no effect and ±100 for the full control effect
#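 Inhibition of protein-RNA binding appears as loss of TR-FRET between terbium anti-His antibody on MBNL1-His and streptavidin-XL665 on biotin-(CUG)12. Activity is normalized to buffer-only and uninhibited-complex controls.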
# CBFb-RUNX1 inh – blocks binding between human CBF-beta and RUNX1 | 230,000 tested, under 10 active | Q01196+Q13951 | Potency, µM (highest dose often 59.8 µM), inactives show at the highest dose activity, negative = inhibition, most hits filed as inhibitors | AlphaScreen CBFb-His/RUNX1-biotin binding, biochemical; also: % of control where 0% means no effect
#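 Inhibition was taken as any reduction in AlphaScreen signal from the CBF-beta–RUNX1 pair (His and biotin tags, 30 nM each), measured after compound (15 min) and bead (90 min) incubations at room temperature.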
# VDR inh – blocks the human vitamin D receptor | 400,000 tested, 0.93% active | AID 504847 | VDR-SRC2-3 peptide fluorescence polarization, 2 h | Potency, µM, without a hit: max response, negative = inhibition, most hits filed as inhibitors; also: potency is read from the fitted curve at half-maximal effect; % is scaled to controls: 0 for no effect and ±100 for the full control effect
#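 Reagent solutions, kept cold and dark, are dispensed first; compounds are then pinned in at 23 nl, plates briefly spun, and incubated 2 h at ambient temperature. Inhibition of VDR–SRC2-3 peptide binding is read by fluorescence polarization.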
# * hit, by the source's call; ? = inconclusive; nt = not tested or not shown. Unless noted, calls follow the shape of the dose curve; as a rule, active = well fitted curve in the direction sought with a large enough effect; inconclusive = small, poorly fitted or top-dose-only effect, or another doubt; inactive = no such curve, though single readings can be large; an effect the other way counts as inactive or inconclusive.
SMILES,hERG WT inh,PLK1 PBD block,KCNH2 3.1 inh,MBNL1-CUG inh,CBFb-RUNX1 inh,VDR inh
Cc1cc(N2CCCCC2)nc2ccc(NC(=O)CCC(=O)N3CCN(c4ccccc4)CC3)cc12,nt,nt,nt,nt,nt,9%
COc1ccc(OC)c(NC(=O)CN(C)S(=O)(=O)c2ccc3[nH]c4c(c3c2)CCCC4)c1,nt,nt,nt,nt,nt,10%
C=CCN1C(=O)C(O)(CC(=O)c2ccc(OC)cc2OC)c2cc(Br)ccc21 (stereo unspecified),-7,8.4µM*,1,-2%,10%,-27%
Cc1[nH]c(-c2ccc(F)cc2)cc1C(=O)N1CCN(c2ccc(Cl)cc2)CC1,nt,3%,?,2%,nt,5%
COC(=O)[C@@]12CCCCN1[C@H](c1ccc(-c3cccc(Cl)c3)c(OC)c1)[C@@H]1C(=O)N(C)C(=O)[C@@H]12,4,4%,-12,nt,nt,-15%
Cc1ccc(-c2nn(Cc3ccccc3)cc2/C=C/C(=O)O)cc1,-2,-9%,-2,0%,5%,-4%
CCOC(=O)C(NC(=O)c1ccccc1Cl)(Nc1sc2c(c1C(N)=O)CCC2)C(F)(F)F (stereo unspecified),nt,?,-7,-3%,-9%,-6%
COc1ccc(OC)c(C2CC(=O)N3CN(c4ccc(C)c(Cl)c4)CSC3=C2C#N)c1 (stereo unspecified),7,?,4,14%,-4%,16µM*
COc1ccc(OC)c(S(=O)(=O)Nc2ccccc2SC)c1,11,-1%,-88*,-15%,1%,2%
O=C(CCc1ccccc1)Nc1cccnc1,5,-4%,2,-2%,nt,15%
CCOc1ccc(NC(=O)CCC(=O)c2ccc(OC)cc2)cc1,-4,-14%,-3,0%,nt,-7%
COC(F)(F)C(Cl)Cl,nt,nt,nt,nt,nt,-10%
CSc1ccc(/C=N/NC(=O)CN2CCN(Cc3ccc(Cl)cc3)CC2)cc1,-41,?,-106*,3%,-6%,?
COc1ccccc1OCCC(=O)NCc1ccc2c(c1)OCO2,-8,30µM*,-7,2%,-2%,1%
Fc1ccc(NC(=S)NCc2cccnc2)cc1,1,-14%,-12,-1%,4%,-12%
CC1CCCCN1C(=O)Cn1cnc2cc([N+](=O)[O-])ccc2c1=O (stereo unspecified),-1,9.5µM*,14,?,-11%,?
COc1ccc(Cl)c2sc(NC(=O)c3ccc(S(=O)(=O)N4CCOCC4)cc3)nc12,nt,nt,nt,nt,nt,11%
O=S(=O)(Nc1cc(F)ccc1F)c1ccc2[nH]c3c(c2c1)CCCC3,nt,nt,nt,nt,nt,14%
Cc1ccc(NC(=O)CCC(=O)OCc2ccc(Br)cc2)cc1,6,27µM*,6,nt,7%,-27%
COc1c(C)cc(S(=O)(=O)N2CCOCC2)c(C)c1C,-4,2%,-172*,5%,6%,-19%
COc1ccc(C=C2C(=O)OC(C)(C)OC2=O)cc1OC,1,13µM*,7,-2%,-5%,-3%
C=C1C(=O)CC2=C1[C@](Cc1ccc(F)cc1)(C(=O)OC)N(C(=O)c1ccccc1)C2,nt,-12%,nt,nt,nt,nt
Cc1ccc(S(=O)(=O)c2c(Nc3cc(F)ccc3F)sc(C(=O)c3ccc(F)cc3)c2N)cc1,nt,nt,nt,nt,nt,-24%
C#CCOc1ccc(/C=C2/C(=O)N(c3cccc(C(=O)O)c3)N=C2C)cc1OC,1,1.9µM*,-14,-11%,nt,?
CCOC(=O)C1(Cc2ccccc2)CCN(C2Cc3ccccc3C2)CC1,-3,2%,-86*,-5%,-7%,-7%
SMILES,hERG WT inh,PLK1 PBD block,KCNH2 3.1 inh,MBNL1-CUG inh,CBFb-RUNX1 inh,VDR inh
O=C([O-])[C@@H]1[O][Sb+]([O][Sb+]2[O][C@H]([C@H](O)CO)[C@H](O)[C@H](C(=O)[O-])[O]2)[O][C@H]([C@H](O)CO)[C@@H]1O,nt,nt,nt,nt,-4%,-15%
CC1(C)Cc2c(cnn2-c2ccc(F)cc2)C(NC(=O)c2ccco2)C1 (stereo unspecified),9,1%,-8,1%,nt,-19%
CC(C)[C@H](O)CC[C@@H](C)C1CC[C@H]2C3CC=C4C[C@@H](O)CC[C@]4(C)C3CC[C@]12C (stereo partly specified),nt,nt,nt,nt,10%,-9%
CC(=O)Nc1ccc(SCC(=O)NC(=O)c2ccc(S(=O)(=O)N(C)C)cc2)cc1,-94*,11µM*,11,nt,nt,?
O=C(CC(NS(=O)(=O)c1ccc(Cl)cc1)c1ccco1)NCc1ccco1 (stereo unspecified),12,30µM*,7,-9%,-12%,-13%
Cc1ccccc1C(=O)OC1OC(=O)C(Cl)=C1Nc1ccc(C(=O)O)cc1 (stereo unspecified),-4,3.8µM*,14,-5%,6%,?
CCCn1c(N)c(C(c2ccc(C(=O)OC)cc2)N2CCN(c3ccccc3)CC2)c(=O)[nH]c1=O (stereo unspecified),5,-1%,-3,-5%,-13%,-2%
Cc1c(CNCCc2ccc(S(N)(=O)=O)cc2)c(C(=O)O)c(C)n1Cc1ccc(Cl)cc1,nt,nt,nt,nt,nt,16%
Clc1ccccc1CN1CCN(CCCc2ccccc2)CC1,17,-10%,-78*,-19%,-1%,?
O=c1cc(CO)oc(C(Nc2ccccn2)c2ccc(C(F)(F)F)cc2)c1O (stereo unspecified),-9,?,-2,-3%,1%,?
CCc1c(C)nc2ncnn2c1N1CCC(C(=O)NCc2cccc(OC)c2)CC1,31,27µM*,-7,0%,5%,?
O=C(O)Cc1cccc(OCCCN(Cc2cccc(C(F)(F)F)c2Cl)CC(c2ccccc2)c2ccccc2)c1,nt,nt,nt,nt,-17%,40µM*
CCOC(=O)c1nn(-c2ccc(Cl)cc2)c2nnc(Cc3ccc(C)cc3)c(=O)n12,-6,-1%,-88*,61%,10%,-11%
Cc1ccc(OCCn2cc(/C=C(\C#N)C(=O)NCC3CCCO3)c3ccccc32)cc1 (stereo unspecified),1,-11%,-14,nt,-13%,-19%
C=CCOc1cccc(NC(=O)c2ccccc2SC)c1,-3,27µM*,-8,2%,4%,-19%
Cc1ccc(C(=O)NCC(c2ccco2)S(=O)(=O)c2cccs2)cc1C (stereo unspecified),nt,nt,nt,nt,nt,10%
O=c1oc2cc(O)ccc2cc1-c1ccc2c(c1)OCCO2,nt,nt,nt,nt,24%,-1%
Cn1cc(C(=O)c2ccc(Cl)cc2Cl)cc1C(=O)N/N=C(\N)COc1ccc(F)cc1,3,2%,-32,0%,-10%,-4%
CC(C)NC(=O)C1(c2ccccc2)CC1(Cl)Cl (stereo unspecified),3,13µM*,24,5%,4%,-28%
CCOc1ccc(NC(=O)c2cc(=O)c3cc(CC)ccc3o2)cc1,nt,nt,nt,nt,nt,3%
Cn1c(NCc2ccccc2F)nc2ccccc21,nt,nt,nt,nt,nt,3%

# High-throughput results: PubChem, National Center for Advancing Translational Sciences (NCATS)
